Hit rate of the full screen: of about 1,400 compounds, fewer than 10 were called active. Another 8% or so got no clear call; they are omitted. Calls come from the whole dose curve; as a rule, active = well fitted curve in the direction sought with a large enough effect; inconclusive = small, poorly fitted or top-dose-only effect, or another doubt; inactive = no such curve, though single readings can be large or run the other way. A selection follows.
Target: Transient receptor potential cation channel subfamily V member 1 (Homo sapiens) (UniProt Q8NER1)
Sequence (Q8NER1 whole entry, looked up): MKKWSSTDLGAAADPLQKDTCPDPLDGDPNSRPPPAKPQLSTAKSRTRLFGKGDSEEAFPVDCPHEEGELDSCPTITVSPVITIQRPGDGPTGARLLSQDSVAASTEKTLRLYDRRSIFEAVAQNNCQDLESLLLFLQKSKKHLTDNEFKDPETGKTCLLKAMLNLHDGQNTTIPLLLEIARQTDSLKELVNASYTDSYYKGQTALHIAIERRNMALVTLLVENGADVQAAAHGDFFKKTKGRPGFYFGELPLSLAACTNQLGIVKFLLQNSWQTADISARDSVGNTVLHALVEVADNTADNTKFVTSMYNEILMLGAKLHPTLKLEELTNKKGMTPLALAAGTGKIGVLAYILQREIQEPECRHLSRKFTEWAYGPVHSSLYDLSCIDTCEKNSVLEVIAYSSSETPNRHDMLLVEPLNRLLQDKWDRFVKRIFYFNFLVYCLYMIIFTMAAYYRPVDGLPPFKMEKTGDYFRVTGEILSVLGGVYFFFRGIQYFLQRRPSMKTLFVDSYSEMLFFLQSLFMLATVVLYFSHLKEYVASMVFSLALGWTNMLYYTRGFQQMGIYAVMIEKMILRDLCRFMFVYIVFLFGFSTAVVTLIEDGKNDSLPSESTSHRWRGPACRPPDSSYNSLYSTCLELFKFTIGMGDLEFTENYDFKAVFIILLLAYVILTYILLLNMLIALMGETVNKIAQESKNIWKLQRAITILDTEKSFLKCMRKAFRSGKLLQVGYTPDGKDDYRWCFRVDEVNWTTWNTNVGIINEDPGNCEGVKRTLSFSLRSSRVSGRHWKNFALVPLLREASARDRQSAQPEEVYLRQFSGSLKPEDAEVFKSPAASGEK
Experiment: qHTS Assay for Compounds that Act as Potentiators of the Vanilloid Receptor 1: Hit Validation
Conditions: TRPV1-expressing cells, Fluo-8 calcium influx, capsaicin EC20; series mostly up to 42.1 µM
Excerpt: The transient receptor potential ion channel, family V, number 1, (TRPV1) is one of the most important molecular transducers of painful stimuli and a potential target for analgesic drug development. Although recent clinical trials with orthosteric antagonists have not produced a successful drug because of a hyperthermia side effect and their tendency to block thermal noxious pain, this ion channel is undeniably well placed in the pain pathway, and the idea of blocking pain signals before they enter the CNS is an excellent concept and of proven efficacy when TRPV1 agonists are used. We propose a new approach involving allosteric modulation to impose an activity-dependent constraint within the context of inflammation and tissue damage that would alter the responsiveness of the channel in a way that an orthosteric vanilloid antagonist cannot achieve. We believe that the allosteric modulator approach has not been explored for this target. The main goal of this proposal is to identify additional, new, potent allosteric modulators of TRPV1 that can be used to investigate TRPV1 function. Our recent report provides evidence of proof of concept, but the compounds are just at the edge of utility in terms of potency. […] The question of whether they can be used as analgesic agents is complex, but if suitable compounds are identified then testing for analgesic properties will be conducted. Compounds identified as agonists were re-tested in the primary screen for hit validation. NIH Chemical Genomics Center [NCGC] NIH Molecular Libraries Probe Centers Network [MLPCN] MLPCN Grant: MH089480 Assay Submitter (PI): Michael Iadarola, National Institute of Dental and Cranofacial Research
Upon TRPV1 activation in TRPV1 cells, the channel opens and extracellular cations flow through the channel into the cytosol. A calcium binding dye (Fluo-8) becomes fluorescent when bound to calcium. This dye is pre-loaded into cells and is used as a marker for calcium influx. The amount of accumulated calcium is precisely quantified using the FDSS kinetic reader and the calcium dye. For the HTS assay, freshly prepared cells are plated at a density of 2000/well in 3 ul medium in 1536-well plates and cultured overnight at 35.5C. Cells will be loaded with 1 ul of the homogeneous calcium dye (ABD Bioquest) at room temperature for 40 to 90 minutes. Plates will be loaded into the FDSS kinetic reader and a 1 sec / cycle for 10 second baseline signal will be measured. Compound library will then be added with a pintool at 23 nl and measured kinetically for 3 minutes. This portion of the read is considered the agonist portion of the screen. Following the 3 minutes of incubation, an on board pipettor will deliver 1 ul of capsaicin for a final concentration equal to the EC20. Signal will be measured kinetically for an additional 2 minutes. This portion of the read is considered the allosteric enhancer portion of the screen. The FDSS reader has a standard filter set capable of measuring calcium bound Fluo-8 (ex=480 and em=520 nm).
Potency is the fitted concentration of half-maximal effect.

Potency, active:
Cc1ccc(/C=C2\CCC3=C2OC(N)=C(C#N)C3c2ccc(C)cc2)cc1 (stereo unspecified) 8.05 µM
COc1ccc(-[n+]2c(C)cc(/C=C3\Sc4ccccc4N3C)cc2C)cc1 5.7 µM

Potency, inactive:
CC(C)c1ccc(OCC(=O)Nc2ccncc2)cc1
CCO[C@H]1OC(C(=O)NC2CC2)=C[C@@H](c2c[nH]c3ccccc23)[C@@H]1CCCO
COc1ccc([C@@H]2CC=C(C(=O)O)[C@H](c3cccc(Cl)c3)N2S(=O)(=O)c2ccc(Cl)cc2)cc1
Cc1ccc(NC(=O)CSc2nnc(-c3ccccn3)n2C)cc1
COc1ccc(S(=O)(=O)N2CCCC2)cc1C(=O)O
Cc1ccc2c(c1)[C@H]1[C@H](CO2)[C@H](c2ccccc2)[C@]2(C)C(=O)Nc3cc(Cl)ccc3C(=O)N12
CS(=O)(=O)Nc1nc2ccccc2[nH]1
O=C(O/N=C1\CCS(=O)(=O)c2sccc21)c1c(F)cccc1F
CCCCC(=O)Nc1ccc(C(=O)Nc2ccc(S(=O)(=O)N3CCCC3)cc2)cc1
CC(C)NC(=O)COC(=O)c1ccc(O)cc1
O=C(NNC(=O)c1cccc(O)c1)Nc1ccc([N+](=O)[O-])cc1
C=CCOc1c(Br)cc(CNc2ccc3[nH]c(=O)[nH]c3c2)cc1OCC
CC1CC(C)CN(C(=O)c2cc(S(=O)(=O)N3CCCCC3)ccc2Cl)C1 (stereo unspecified)
COc1ccc(C(=O)Nc2nc3ccccc3s2)cc1
N=C1/C(=C\c2ccc(-c3ccc(C(=O)O)cc3)o2)C(=O)N=C2SC=C(c3ccccc3)N12
COc1ccc(C(=O)Nc2ccc3ccccc3c2)cc1
CC(=O)c1ccc(Nc2ncnc3c2oc2ccccc23)cc1
Nn1c(Cc2ccccc2)nc2cc(Cl)ccc2c1=O
COc1ccc(C(=O)NC(CC(C)C)C(=O)O)cc1OC (stereo unspecified)
COc1cc(/C=N/NC(=S)Nc2cccnc2)cc(OC)c1OC
CCOC(=O)N/N=C1\CCS(=O)(=O)c2ccc(Cl)cc21
CC(=O)CC(C)(C)S(=O)(=O)c1ccc(NC(C)=O)cc1
N#Cc1ccccc1N1CCN(C(=O)c2ccc(NC(=O)c3ccc(Br)o3)cc2)CC1
CC(/C=C/c1ccc2c(c1)OCO2)=N\NC(=O)c1ccccc1
COc1ccc(-c2cn3cc(C)ccc3n2)cc1OC
CCN(c1ccccc1)S(=O)(=O)c1ccc2c(c1)N(C(C)=O)CCO2
COc1ccccc1Nc1ncnc2c1cnn2-c1cccc(C)c1
CC1CCN(C(=O)c2cc(-c3ccc4c(c3)OCO4)on2)CC1
Cc1ccc(OCC(=O)c2c[nH]c3ccccc23)c([N+](=O)[O-])n1
Cc1cccc(NCc2cc(Cl)cc(Cl)c2O)n1
Cc1c(=O)n(OCc2ccccc2F)c2ccccc2[n+]1[O-]
Cn1ncc([N+](=O)[O-])c1C(=O)Nc1ccccc1
COC(=O)[C@H](C)NC(=O)c1cc2c(cn1)[nH]c1ccccc12
Cc1cnc(NC(=O)c2cc3c(s2)CCCC3)s1
Cc1c(Cl)ccc2sc(NC(=O)c3ccco3)nc12
Cc1oc(C(C)(C)C)cc1C(=O)N1CCCC1C(=O)O (stereo unspecified)
O=[N+]([O-])c1ccc(O)c(/C=N/Nc2ccccc2[N+](=O)[O-])c1
O=C(O)c1ccc(Br)cn1
CSCCC(NC(=O)c1ccc(Cl)cc1)C(=O)NC(C)(C)C (stereo unspecified)
Cn1c(=O)c2c(-c3ccccc3F)c3c(nc2n(C)c1=O)-c1ccccc1C3O (stereo unspecified)
CCCCn1c(=O)[nH]c(=O)c2c1nc(-c1ccc(OC)c(Br)c1)n2CC(C)C
O=C(O)c1ccc(NC(=O)c2ccccc2Br)c(NC(=O)c2ccccc2Br)c1
CCOc1ccc(-c2cccc(NS(=O)(=O)c3cc([N+](=O)[O-])ccc3Cl)c2)nn1
CCc1ccc(OCCCC(=O)NCc2ccccc2)cc1
O=C(Nc1ccccc1)Nc1nnc(SCc2ccc(Cl)cc2)s1
Cn1cccc1C(=O)NC(=O)COC(=O)c1cc([N+](=O)[O-])ccc1Cl
CN1CCN(S(=O)(=O)c2ccc(NC(=O)c3ccc(F)cc3)cc2)CC1
COc1cc2[nH]c(C(=O)Nc3ccc(F)cc3)cc2c(OC)c1OC
NNC(=O)C1COc2cc3ccccc3cc2O1 (stereo unspecified)
CCN1C(=O)[C@@H]2[C@@H](c3ccc(-c4ccc(F)cc4)cc3)N3CCCC[C@@]3(C(=O)OC)[C@@H]2C1=O
CC(=O)N1CCN(c2ccc(NC(=O)C(c3ccccc3)c3ccccc3)cc2)CC1
COc1cccc(/C=C/C(=O)Nc2cccc(C(C)=O)c2)c1OC
CCc1ccc(/C=C2/SC(N3CCOCC3)=NC2=O)cc1
O=C(CSc1nc(C2CC2)nc2ccccc12)N1CCCCC1
COc1ccc(C(C#N)c2cnccn2)cc1OC (stereo unspecified)
COc1ccc(C2=NCCn3nc4ccccc4c32)cc1
CC(C)(C)C(=O)NNC(=O)c1ccc(Oc2cc(Cl)cc(Cl)c2)o1
CC(C)NC(=O)C1CC=CCC1C(=O)O (stereo unspecified)
Cc1ccc(NCc2n[nH]c(=S)n2-c2ccccc2)c(C)c1
O=S(=O)(c1ccc2c(c1)OCCO2)N1CCN(c2cccc(Cl)c2)CC1
NC(=O)C1(c2ccccc2)OC1c1ccccc1 (stereo unspecified)
CC(C)(C)c1ccc(C(=O)NNC(=O)C2CCCCC2)cc1
CCc1cccc(C)c1NC(=S)N(CCCN1CCN(C)CC1)Cc1cccs1
COc1ccc(Cc2c(N)nc(C)nc2N)cc1
COC(=O)CCC(=O)OC1(C)C(=O)C=C2C=C(C3CC3)N(c3ccccc3)C=C2C1=O (stereo unspecified)
CC(=O)c1cccc(NC(=O)N2C3CCC2CC(NC(=O)Nc2ccccc2)C3)c1 (stereo unspecified)
CC(=O)Nc1cc(-c2ccccc2)ccc1O
Cn1nc(CC(=O)Nc2ccc3c(c2)OCCO3)c2ccccc2c1=O
Cc1oc(-c2cccs2)nc1CS(=O)CC(=O)NCCc1ccccc1 (stereo unspecified)
CCOC(=O)C1=C(O)C(=O)N(CCCn2ccnc2)C1c1ccc(C)cc1 (stereo unspecified)
Cc1sc2ncn(CC(=O)Nc3cccc(S(N)(=O)=O)c3)c(=O)c2c1-c1ccccc1
CC(C)C[C@H](NC(=O)c1nc[nH]c1C(=O)N1CCC(C)CC1)C(=O)OCc1ccccc1
Cc1cccc(NC(=S)NCC(c2cccnc2)N(C)C)c1C (stereo unspecified)
Cc1ccc(NC(=O)c2cc(S(=O)(=O)N3CCOCC3)ccc2F)c(C)c1
Cn1c(=O)c2ccccc2n(CC(=O)Nc2ccc3c(c2)OCCO3)c1=O
COCCNC(=O)c1cccc(OC2CCN(Cc3cccc(C(C)=O)c3)CC2)c1
Cc1cc(C)cc(Oc2nc3ccccn3c(=O)c2/C=C(\C#N)C(=O)NC2CCS(=O)(=O)C2)c1 (stereo unspecified)
O=C(Cc1cccs1)Nc1cccc(-c2ccc3nncn3n2)c1
CCOCc1c(C(=O)Nc2ccc(OC)nc2)oc2ccccc12
N#C/C(=N\Nc1ccc([N+](=O)[O-])cc1)C(=N)N1CCOCC1
Cc1nc([N+](=O)[O-])c(C(=O)OCc2ccccc2)n1C
Cc1cccc(-n2c(=O)[nH]c3c(C(N)=O)nc(CC(C)C)nc32)c1
CC(=O)c1cccc(Nc2nc(-c3ccccc3)nc3ccccc23)c1
CCc1ccc(/C=N/NC(=O)c2c[nH]c3ccccc23)s1
COC(=O)C(C(=O)Nc1nc2ccccc2s1)C1CCCC1 (stereo unspecified)
Cc1ccc(NC(=O)CCn2nc(C)cc2C)cc1
CN(c1ccccc1)S(=O)(=O)c1ccc(Cl)c(C(=O)NCCc2c[nH]c3ccccc23)c1
Cc1cc(NC(=O)C(C)C)ncc1NC(=O)c1cccc(F)c1
O=C(CSc1nnc(Cc2ccccc2)o1)NC1CC2CCC1C2 (stereo unspecified)
COc1ccc(Nc2nc(C)nc3c2oc2ccccc23)cc1
CC(C)(C)OC(=O)NCCCC[C@H](NC(=O)c1nc[nH]c1C(=O)NCc1ccc(CNC(=O)OC(C)(C)C)cc1)C(=O)OC(C)(C)C
CCOC(=O)c1c(C)c(C(=O)NCC2CCCO2)c(C)n1C (stereo unspecified)
COc1ccc(C(=O)N/N=C/c2ccc(OC)c(CSc3ccccn3)c2)cc1
CC(C)(C)c1ccc(/C=C/C(=O)Nc2ccncc2)cc1
CCOC(=O)N1CCN(CCC(=O)Nc2cccc(Cl)c2C)CC1
CCn1c(Cc2c(C)[nH]c3ccccc23)nnc1SCC(=O)NCc1ccccc1
COc1cc(OC)c(NC(=O)CCc2nc(-c3ccc(C)cc3)no2)cc1Cl
CCOC(=O)/C=C1\CN(CCC(C)C)S(=O)(=O)c2ccccc21
Cc1cc(NS(=O)(=O)c2ccc(NC(=O)COc3ccc(Cl)cc3)cc2)no1
Cc1ccc2c(c1)nnn2C1CCN(C(=O)NCc2ccccc2)CC1
COc1ccc(NC(=O)c2ccc(Br)c(S(=O)(=O)N3CCOCC3)c2)cc1
CCC(=O)N(CCc1ccccc1)Cc1cc2cccc(C)c2[nH]c1=O
COc1cc(C)nc(-c2csc(C)n2)n1
COc1ccc(CNC(=S)Nc2cccc(F)c2)cc1

Reference: PubChem BioAssay AID623959 (National Center for Advancing Translational Sciences (NCATS), 2012)
